In PubChem BioAssay AID492992 (Johns Hopkins Ion Channel Center, 2010):
The campaign covered roughly 4,900 compounds. About 2,100 (43%) were called active.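 Rule for the calls: active = thallium signal inhibited by more than 5 SD of the compound-free buffer control wells, on both duplicate plates; inactive = the rest.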 So high a share suggests a set chosen from earlier hits. Not all results are given here.

Biological target: Potassium channel subfamily K member 9 (Homo sapiens) (UniProt Q9NPC2)
Experiment: blockers of human TASK-3 (KCNK9) channel – HEK293 cells, thallium flux, duplicate, confirmation (AID 492992);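 for inhibition: 0% = assay buffer control wells without compound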
Settings: FluxOR thallium flux fluorescence, at 10 µM; stronger effect = higher value

Chain of Potassium channel subfamily K member 9 (Homo sapiens) (Q9NPC2 whole entry, looked up): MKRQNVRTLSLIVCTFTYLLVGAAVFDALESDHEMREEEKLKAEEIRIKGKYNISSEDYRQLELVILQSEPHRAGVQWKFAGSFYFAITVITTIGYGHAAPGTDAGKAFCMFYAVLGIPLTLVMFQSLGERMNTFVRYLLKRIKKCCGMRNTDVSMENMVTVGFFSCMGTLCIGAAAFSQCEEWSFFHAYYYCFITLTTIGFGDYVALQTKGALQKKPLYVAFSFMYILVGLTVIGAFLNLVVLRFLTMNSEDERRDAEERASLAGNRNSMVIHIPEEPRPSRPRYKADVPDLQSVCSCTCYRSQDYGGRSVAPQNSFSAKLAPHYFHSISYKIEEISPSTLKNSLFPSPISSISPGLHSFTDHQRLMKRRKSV

inhibition, inactive:
O=C(Nc1nnc(SCc2ccc(Cl)cc2Cl)s1)C1COc2ccccc2O1 (configuration not stated)
Cc1ccccc1CSCCNC(=O)c1ccc(N(C)S(=O)(=O)c2ccccc2)cc1
O=C(COC(=O)c1c2c(nc3ccccc13)CCCC2)c1ccc(Br)s1
CCC1(C)Cc2c(sc3[nH]c(=S)n(Cc4ccccc4)c(=O)c23)CO1 (configuration not stated)
Cc1csc(Nc2ccc(Cl)cc2)[n+]1-c1ccc(Cl)cc1
COc1ccc([N+](=O)[O-])cc1-c1nc2ccccc2nc1-c1ccccc1
CC1CCN(C(=O)c2ccc(CSc3ccc(Cl)cc3)cc2)CC1
CC1CCN(C(=S)c2ccc(-c3ccc(Cl)cc3Cl)o2)CC1
O=S(=O)(c1ccc(F)cc1)N1CCN(Cc2ccccc2C(F)(F)F)CC1
CN(CCOc1ccccc1)C(=O)c1cc(COc2c(F)cccc2F)on1
CCOc1ccc(OCc2ccc(C(=O)Nc3cccc(C)n3)o2)cc1
COc1ccc(OC)c(-c2csc(-c3cccs3)n2)c1
COc1ccc(C(=O)C2CCCN(C(=O)c3ccc(OC)o3)C2)c(C)c1 (configuration not stated)
O=C1/C(=C/c2ccc(F)cc2)SC(=S)N1NS(=O)(=O)c1ccccc1
COc1ccc(C(=O)NN2C(=O)C3C(c4ccccc4)C=CC(c4ccccc4)C3C2=O)cc1 (configuration not stated)
Cc1cc2ccccn2c1C(=O)c1cccc(F)c1
COc1cccc(-c2cnc(OC(C)(C)C)nc2OC(C)(C)C)c1
Cc1ccc(C)c(NC(=S)NNC(=S)Nc2ccc(C(C)C)cc2)c1

inhibition, active:
O=C1c2ccccc2S(=O)(=O)N1CC(O)Cn1c2ccccc2c2ccccc21 (configuration not stated) 28%
COCCNc1cc(-c2ccccc2)nc2cc(-c3cccc(F)c3)nn12 53.5%
Cc1c(C(=O)Nc2ccccn2)oc2ccc(Br)cc12 36%
COc1ccc(CCNC(=O)c2ccccc2OCc2ccccc2)cc1 64%
CCOc1ccc(C2c3[nH]c4ccccc4c3CCN2Cc2cccn2-c2ncccn2)cc1 (configuration not stated) 35%
CCCC1=Nc2cc(C(=O)NCc3ccco3)ccc2Sc2ccccc21 31.5%
COc1ccc(-c2nc(CCNC(=O)c3ccc(Br)o3)cs2)cc1 28.5%
COc1ccc(C(CCN(Cc2ccc(OC)c(OC)c2)C(=O)CCl)c2ccccc2)cc1 (configuration not stated) 36%
CN(c1ccccc1)S(=O)(=O)c1cccc(NC(=O)Cc2c(F)cccc2Cl)c1 67.5%
